The structures appear in SMILES notation. About 13,000 (27%) of roughly 48,000 compounds showed an effect of 50% or more. The list shows a part of the results.

These results are taken from ChEMBL document CHEMBL3988442, “University of Dundee, Small-Polar-MMV Screening Library” (2021).

The subject of this assay is Wolbachia pipientis. Description: Anti-Wolbachia Cell-Based Screen. It is filed as functional. On the set-up: scale not given: in the data most compounds retested in dose-response had high values. The note with it: 5 µM.
As to `Cc1ccc(OC2CCN(C(=O)C(C)Cn3cccn3)CC2)cc1` (centres undefined), the “Percent Effect” value is -8.941%.

Regarding `COCc1noc(-c2ccc(N3CCCCC3CCCO)nc2)n1` (centres undefined), the “Percent Effect” value is 5.834%.

On to `CCCN(C(=O)CN1CCN(CC(C)O)CC1)C1=CCCCC1` (centres undefined), for which the “Percent Effect” value is -2.912%.

For the molecule `O=C(O)CNC(=O)Cc1csc(-c2ccccc2F)n1`, the “Percent Effect” value is reported as 127.8%.

As to `CCOC(C)C(=O)Nc1ccc(Sc2nncn2C)c(Cl)c1` (centres undefined), the “Percent Effect” value came to -6.719%.

For `CN(Cc1ccccc1)c1ncccc1CNC(=O)c1ccnn1C`, the “Percent Effect” value came to -0.05459%.

Regarding `Cc1nccc(N2CCN(C3CCOCC3)CC(C(=O)N(C)C)C2)n1` (centres undefined), the “Percent Effect” value is listed as 164.8%.

Consider `CCNC(=O)[C@@H]1C[C@H](N)CN1C(=O)c1cccc(CCC(C)(C)O)c1`, for which the “Percent Effect” value was found to be 102.7%.

Consider `Cn1ncnc1NS(=O)(=O)c1ccc(F)cc1`, for which the “Percent Effect” value is -13.8%.

Regarding `c1ccc2c(c1)CC(Cc1cc(N3CCCC3)cnn1)CO2` (centres undefined), the “Percent Effect” value is 9.635%.

In the case of `Cc1cc(C(=O)N2CCC(O)(Cn3c(C)cc4ccncc43)CC2)on1`, the “Percent Effect” value was 79.54%.

Take `CC(NCc1cn(CCC(N)=O)c2ccccc12)c1nncn1C` (centres undefined): the “Percent Effect” value was determined as -5.557%.

As for `COCCNC(=O)NCC(C)c1ccccc1OC` (centres undefined), the “Percent Effect” value is recorded as -10.13%.

As to `CC1=Nc2c(c(=O)[nH]n2C2CCCCC2)C(c2ccc(C(=O)O)cc2)S1` (centres undefined), the “Percent Effect” value was determined as 110.1%.

For the molecule `CCc1ccc(CNC(=O)CCc2nnc(-c3ccc(C)s3)o2)nc1`, the “Percent Effect” value is 18.56%.

`CCn1cc(CN2CCCN(C(=O)CCN3CCCC3=O)CC2)cn1`: the “Percent Effect” value turned out to be 112.3%.

As to `Cc1ccc(C)c(OCCNC(=O)C2CCOC2)c1` (centres undefined), the “Percent Effect” value was -7.675%.

As for `CCC(CC)C(=O)NS(=O)(=O)CCc1ccccc1`, the “Percent Effect” value is reported as -5.917%.

Take `CC(C)Cc1ncc2c(n1)CN(c1cc(N3CCCC3)nc(N)n1)C2`: the “Percent Effect” value came out at -10.3%.

With `COc1cccc(C2CC(=O)Nc3c2c(=O)n(C)c2ncnn32)c1` (centres undefined), the “Percent Effect” value is listed as 109.5%.

Consider `CSc1nccn1-c1cccc(C(=O)NCc2nnc(C)n2C)c1`, for which the “Percent Effect” value is recorded as 4.938%.

`Cc1cc(F)ccc1C(=O)N1C[C@@H]2COC[C@]2(CN(C)C)C1.O=C(O)C(F)(F)F`: the “Percent Effect” value is on record as -5.19%.

For `CCNc1cc2c(nn1)CCN(C(=O)c1cc3ccccc3[nH]c1=O)C2`, the “Percent Effect” value amounted to -5.583%.

On to `CCn1cnnc1C1CCN(C(=O)CCCOc2ccccc2)CC1`, for which the “Percent Effect” value is recorded as 6.265%.

Take `Cc1nc(COCc2cnc3n2CCN(C2CCC2)C3C)cs1.O=C(O)C(F)(F)F` (centres undefined): the “Percent Effect” value is 1.124%.

Regarding `COc1ccc(Oc2ccc(C(F)(F)F)cn2)cc1CN1CCCC1`, the “Percent Effect” value was -1.522%.

Consider `Cc1ccc(CN2CCc3nc(C(C)C)nc(O)c3CC2)s1`, for which the “Percent Effect” value came to 101.1%.

Turning to `Cc1ncsc1CN1CC[C@H]2OCC[C@@]2(C(=O)NCC2CC2)C1`, the “Percent Effect” value stood at 4.364%.

On to `Cc1cc(N(C)CC2COc3ccccc3O2)nc(N)n1` (centres undefined), for which the “Percent Effect” value turned out to be -8.93%.

Take `O=C(CCc1cc2n(n1)CCN(Cc1ncc[nH]1)C2)N1CCCC1`: the “Percent Effect” value is on record as 6.822%.

Turning to `NC(=O)C1CCN(C(=O)Cn2nc(-c3ccccc3)oc2=O)C1` (centres undefined), the “Percent Effect” value is -8.478%.

For the molecule `COCCNC(=O)Nc1cc2c(cc1SC)OCCO2`, the “Percent Effect” value was 8.638%.

As for `Cc1cccc(CN2CCC3(CC2)CC(Oc2cccnc2)C3)n1.O=C(O)C(F)(F)F.O=C(O)C(F)(F)F`, the “Percent Effect” value is listed as -6.69%.

On to `O=C(c1cc(Cl)c2c(c1)OCO2)N1CCN(c2ccccn2)CC1`, for which the “Percent Effect” value is -15.08%.

On to `COc1cccc(CC(=O)N2CC[C@@H]3NC(=O)CC[C@@H]32)c1`, for which the “Percent Effect” value amounted to -6.606%.

With `CN1CCCCC1CCC(=O)NCCSc1cnn[nH]1` (centres undefined), the “Percent Effect” value is given as -30.14%.

Consider `CN(Cc1nccn1C)C1CCCN(CCCc2ccccc2)C1` (centres undefined), for which the “Percent Effect” value is on record as 7.706%.

With `CN(CCC1CCOCC1)[C@@H]1c2ccccc2C2(CCNCC2)[C@H]1O`, the “Percent Effect” value worked out at -1.046%.

Consider `CN(C)S(=O)(=O)Nc1ccc(Oc2ccc3c(c2)OCO3)cc1`, for which the “Percent Effect” value was found to be 102.4%.

`CCCN1CCc2[nH]nc(C(=O)N3CCNC(=O)C3)c2C1.O=C(O)C(F)(F)F.O=C(O)C(F)(F)F`: the “Percent Effect” value was -12.08%.

With `CCc1nnsc1C(=O)N1CCN(CC(O)CC)CC1` (centres undefined), the “Percent Effect” value is given as -1.027%.

`COCCN(CCOC)c1nc2c(s1)c(C)nn2C`: the “Percent Effect” value was 0.9407%.

Consider `COCCN1CCCC2(CCN(c3ccsc3)C2=O)C1.O=C(O)C(F)(F)F` (centres undefined), for which the “Percent Effect” value is -26.52%.

On to `Cc1cc(C[C@@H]2CCC[C@H]2NCc2cc(F)ccc2F)on1.O=C(O)CC(O)(CC(=O)O)C(=O)O`, for which the “Percent Effect” value is 83.79%.

As to `Cc1cccc2[nH]c(C3CCN(C(=O)c4cnc[nH]c4=O)CC3)nc12`, the “Percent Effect” value is -11.79%.

On to `O=S(=O)(NCc1ccccc1)NCc1nc(-c2ccncc2)n[nH]1`, for which the “Percent Effect” value was -34.55%.

For `CCOC(=O)N1CCCn2nc(C(=O)NCCN(C)C)cc2C1`, the “Percent Effect” value is recorded as -7.985%.

As for `Cc1n[nH]c(C2CN(C(=O)c3cc(C4CC4)on3)CCO2)n1` (centres undefined), the “Percent Effect” value was found to be 119.9%.

Turning to `COC(=O)CNC(=O)CSCc1nc(O)c2cc(C(C)C)sc2n1`, the “Percent Effect” value was 2.369%.

`N#Cc1ccc(NCCCOCC2CCCO2)c(F)c1` (centres undefined): the “Percent Effect” value was -11.95%.

With `CCN1C(=O)C2(CCOCC2)c2cc(NC(=O)COC)ccc21`, the “Percent Effect” value is reported as 1.52%.

As for `CC(=O)N1Cc2ccccc2C[C@H]1C(=O)N(C)CCc1ccccn1`, the “Percent Effect” value is -17.28%.

Consider `COCc1nc(Cn2c(C)cc(C(F)(F)F)cc2=O)no1`, for which the “Percent Effect” value came to 116.4%.

Take `Cc1cccc(CCC(=O)Nc2cccnc2N2CCC(O)CC2)c1`: the “Percent Effect” value is reported as -21.77%.

In the case of `CCc1c(C)nn(CCNC(=O)c2csc(C)n2)c1C`, the “Percent Effect” value is on record as -30.9%.

Turning to `O=C(O)c1cncc(Cc2ccc(F)cc2)c1`, the “Percent Effect” value was 214.7%.

Regarding `Cc1ccc(C(=O)Nc2ccc(N3CCC(O)CC3)c(C#N)c2)s1`, the “Percent Effect” value came out at -23.53%.

As to `CNC(=O)NC(=O)C(C)N1CCCc2cc(OC)ccc2C1` (centres undefined), the “Percent Effect” value is recorded as -11.16%.

Consider `CN(C)c1cnn(Cc2nc3ccccc3n2C)c(=O)c1`, for which the “Percent Effect” value is given as 116.1%.

With `CCO[C@H]1CC[C@H]2[C@@H]1OCCN2C(=O)COc1ccccc1`, the “Percent Effect” value was determined as 94.92%.

Turning to `COCc1ncn2c1CN(S(=O)(=O)c1ccc(C)cc1)CC2`, the “Percent Effect” value is reported as -7.243%.

`Cc1c(C)n(-c2ccccn2)c2nc3c(c(N)c12)CCCC3`: the “Percent Effect” value worked out at 16.56%.

In the case of `N#Cc1ccc(OCCCN2CCc3cncnc3C2)cc1`, the “Percent Effect” value was -6.561%.

On to `Cl.O=C(NC[C@@]1(COc2cnccn2)C[C@@H](O)[C@@H](O)C1)C1CC1`, for which the “Percent Effect” value is reported as -0.6559%.

Regarding `CC(NCc1cccc(S(=O)(=O)N(C)C)c1)c1cccnc1` (centres undefined), the “Percent Effect” value was -5.764%.

Take `Cc1nccn1-c1cncc(C2CCCN2Cc2cccnc2)n1` (centres undefined): the “Percent Effect” value stood at 117.3%.

Consider `Cc1cc(N2CCN(c3nc4ccccc4cc3CO)CC2)nc(C)n1`, for which the “Percent Effect” value was 9.089%.

For `Cc1cccc(-c2ccc(C(=O)NCC3CCCOC3)c(=O)[nH]2)c1` (centres undefined), the “Percent Effect” value stood at 108.2%.

Turning to `O=C(c1cccc(S(=O)(=O)NCCCn2cccn2)c1)N1CCOCC1`, the “Percent Effect” value was -8.398%.
